Compound activity deposited in PubChem BioAssay by several laboratories.
GDH-TPI counter-1 = counter-screen for M. tuberculosis FBA inhibitors: GDH-TPI coupled enzymes; GDH-TPI coupled enzyme counterscreen, NADH absorbance; inhibition, % at 4.8 µM; 1.2% of 360,000 active; AID 588335; in the data active = inhibition above about 30%
RecA intein inh = blocks M. tuberculosis RecA intein splicing; P9WHJ3; AID 2221; cell-free RecA intein splicing, fluorescence; 0.75% of 290,000 active; inhibition, % (no concentration beside the values); in the data active = inhibition above about 30%
Mtb FBA inh = inhibits M. tuberculosis FBA enzyme | purified M. tuberculosis FBA, fluorescence read-out | 2.3% of 360,000 active | inhibition, % at 1 µM | AID 588726 | P9WQA3
CCHF vOTU inh = blocks the CCHF virus ovarian tumor domain protease; inhibition, % at 11.5 µM; CCHFV vOTU protease, Pep-AMC fluorescence; 0.55% of 370,000 active; in the data active = inhibition above about 30%
Mtb FBA inh conf = confirmation of M. tuberculosis fructose-bisphosphate aldolase inhibitors; shares compounds with Mtb FBA inh; purified M. tuberculosis FBA, fluorescence read-out; inhibition, % at 1 µM; 78% of 5,600 active; AID 651616
GDH-TPI counter-2 = GDH-TPI inhibition counter-screen for FBA inhibitors; GDH-TPI coupled enzyme counterscreen, fluorescence; shares compounds with Mtb FBA inh; AID 652141; 81% of 5,600 active; inhibition, % at 1 µM; in the data active = inhibition above about 10%
GDH-TPI dose = inhibits GDH-TPI coupling enzymes in dose response; AID 652145; IC50, µM; GDH-TPI coupled enzyme assay, fluorescence, artifact counterscreen; 79% of 170 active; shares compounds with Mtb FBA inh; call rule not given here
Of the large screens only hits and unclear results are named; the others gave an inactive call (follow-up assays come after a bar, where shown). The list is not random: actives were taken first. Their share in the collection is about 4.2%. Cut-off read from the data, not from the text of the source, unless noted: active = inhibition above about 27%; inactive = the rest.

O=C(CCC(=O)c1cccs1)OCC(=O)c1ccccc1F	none (no result: RecA intein inh)
CCCCN(CC)CCNC(=O)c1cc2c(=O)[nH]c3ccccc3c2s1	Mtb FBA inh 39 | Mtb FBA inh conf active | GDH-TPI counter-2 active
CCOC(=O)C1(C)CCCN(C(=O)C(c2ccccc2)c2ccccc2)C1 (stereo not given)	none (no result: RecA intein inh)
CC(C)(C)c1cc(NC(=O)COC(=O)c2ccccc2O)n(-c2ccccc2)n1	none (no result: RecA intein inh)
CCOc1cc(/C=N/Nc2nc(=O)[nH]nc2C)ccc1O	none
CCN(CC)c1ccc2c(C)cc(=O)oc2c1	Mtb FBA inh 108 (no result: RecA intein inh) | Mtb FBA inh conf 125 | GDH-TPI counter-2 88
O=C(CN1CCN(S(=O)(=O)c2ccc(Br)s2)CC1)NCC1CCCCC1	none (no result: RecA intein inh)
Cc1ccc(S(=O)(=O)Nc2nc3ccccc3nc2NCC2CCCO2)cc1 (stereo not given)	none
CCN(c1ccccc1)S(=O)(=O)c1cccc(C(=O)NCC2(N(C)C)CCCCC2)c1	none (no result: RecA intein inh)
COc1ccccc1/C=C\C=N\NC(=O)c1ccco1	none
CCCN(Cc1nnc(-c2ccccc2Cl)o1)C(=O)c1oc2ccccc2c1C	none
COc1cccc2[nH]c(C(=O)NCCCN3CCCC3=O)cc12	Mtb FBA inh 59 | Mtb FBA inh conf 143 | GDH-TPI counter-2 115
COCCCn1c(N)c(C(=O)NCc2ccco2)c2nc3ccccc3nc21	none (no result: GDH-TPI counter-1, Mtb FBA inh)
COc1ccc(/C=C/C(=O)NC(=S)Nc2ccc(S(N)(=O)=O)cc2)cc1	none
Cc1cc(C)c2c(N)c(C(=O)Nc3ncc(C)s3)sc2n1	Mtb FBA inh 43 (no result: RecA intein inh) | Mtb FBA inh conf 121 | GDH-TPI counter-2 119
Cc1cccc(-c2oc3ccc(-c4ccc5c(c4)OCO5)cc3c2/C=C/c2ccc(N)cc2)c1	Mtb FBA inh 44 (no result: CCHF vOTU inh) | Mtb FBA inh conf 135 | GDH-TPI counter-2 120
C=CCC[C@H](CCCCC)OC(=O)/C=C/[C@H](O)[C@@H](O)C[C@H](O)CC=C	none (no result: GDH-TPI counter-1, RecA intein inh, Mtb FBA inh)
CCN1CCCC1CNC(=O)c1cc2c(-c3cccc(OC)c3)nn(C)c2s1 (stereo not given)	Mtb FBA inh 36.2 | Mtb FBA inh conf 100.4 | GDH-TPI counter-2 58.7
CCOC(=O)CSc1nc(C)c2cc(OC)ccc2n1	Mtb FBA inh 49 | Mtb FBA inh conf 64 | GDH-TPI counter-2 36
O=C(NCC1CCCO1)c1cc2c(=O)[nH]c3ccccc3c2s1 (stereo not given)	Mtb FBA inh 35 | Mtb FBA inh conf 53 | GDH-TPI counter-2 55
OC[C@@H]1[C@@H](c2ccccc2)C(c2cccc(Cl)c2)=NN1c1ccccc1	Mtb FBA inh 50 (no result: RecA intein inh) | Mtb FBA inh conf 122 | GDH-TPI counter-2 134
OC[C@@H]1[C@@H](c2ccccc2)C(c2ccccc2)=NN1c1ccccc1	Mtb FBA inh 49 (no result: RecA intein inh) | Mtb FBA inh conf 120 | GDH-TPI counter-2 91
Cc1cc(C)c(NC(=O)CCCn2c(=O)oc3ccccc32)c(C)c1	none (no result: RecA intein inh)
CC1CCCN(C(=O)c2cc(-c3cccs3)nc3ccccc23)C1 (stereo not given)	Mtb FBA inh 83 (no result: RecA intein inh) | Mtb FBA inh conf inactive | GDH-TPI counter-2 inactive
CCN(CC)CCNS(=O)(=O)c1ccc2c3c(cccc13)C(=O)N2	Mtb FBA inh 54 | Mtb FBA inh conf 61 | GDH-TPI counter-2 60
COc1cccc(-c2nc(-c3ccc4c(c3)-c3ccccc3S4(=O)=O)c(-c3ccccc3)[nH]2)c1OC	Mtb FBA inh 31 | Mtb FBA inh conf inactive | GDH-TPI counter-2 inactive
Oc1ccc(-c2nc3ccccn3c2NCc2ccco2)cc1	Mtb FBA inh 51.7 | Mtb FBA inh conf 69.9 | GDH-TPI counter-2 54.6
Cc1ccc(S(=O)(=O)C[C@@H]2OC[C@H](CO)N2S(=O)(=O)c2ccc(C)cc2)cc1	none (no result: GDH-TPI counter-1, RecA intein inh, Mtb FBA inh)
COCC(=O)N[C@H]1C=C[C@@H](CC(=O)OC)O[C@@H]1CO	none (no result: GDH-TPI counter-1, RecA intein inh, Mtb FBA inh)
Cc1nc(N)sc1C(=O)N/N=C/c1ccccc1[N+](=O)[O-]	none
Cc1ccn2c(=O)c(C(=O)O)cnc2c1	GDH-TPI counter-1 34, Mtb FBA inh 92 | Mtb FBA inh conf 92 | GDH-TPI counter-2 83
Cc1c(NC(=O)C(C)Sc2nc(N)cc(=O)[nH]2)c(=O)n(-c2ccccc2)n1C (stereo not given)	none (no result: RecA intein inh)
COc1ccc(CCNC(=O)c2cc3c(=O)n4cccc(C)c4nc3n(CCCN3CCOCC3)c2=N)cc1	none
